Experimental data taken from PubChem BioAssay (Tox21).
Where “and” joins values, the source holds several entries; their conditions need not be identical. Equal entries are not always repeated. Inconclusive results are not listed. Where a structure was tested more than once in an assay, its records may differ in their call. Calls of active or inactive are those of the source. Unless noted, the call rests on the fitted dose curve; in most records, active means well fitted curve in the direction sought with a large enough effect in the repeat runs; inconclusive means weak or mixed curves; inactive means no such curve, though single readings can be large; an effect the other way counts as inactive or inconclusive.

What was measured:
[1] = A CellTox Green Cytotoxicity Assay to monitor cytotoxicity in HEK293 cells - 32 hour (AID 1224881); further: nearly all actives have a fitted effect of over 40% in size; further: potency means the concentration at half of the fitted maximal effect
Method in brief: (§1)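 Cells (HEK293, 600/well) and dye reagent are dispensed together. After 5 h at 37 C, 23 nL compound is pinned in. Plates stay at 37 C for 40 h with fluorescence read at 0h, 8h, 16h, 24h, 32h and 40h.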

[2] = A CellTox Green Cytotoxicity Assay to monitor cytotoxicity in HepG2 cells - 0 hour (AID 1224882); further: nearly all actives have a fitted effect of over 35% in size
Method in brief: (§2)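 Cells and non-lytic dye reagent are dispensed together (600 HepG2 cells/well) and incubated 5 h before DMSO compound transfer. Kinetic fluorescence is then recorded in the same wells during 40 h at 37 C.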

[3] = A CellTox Green Cytotoxicity Assay to monitor cytotoxicity in HepG2 cells - 32 hour (AID 1224883); further: nearly all actives have a fitted effect of over 50% in size; further: potency means the concentration at half of the fitted maximal effect
Method in brief: as §2

[4] = A CellTox Green Cytotoxicity Assay to monitor cytotoxicity in HEK293 cells - 8 hour (AID 1224884); further: nearly all actives have a fitted effect of over 35% in size; further: potency means the concentration at half of the fitted maximal effect
Method in brief: as §1

[5] = qHTS RealTime-Glo MT Cell Viability Assay in HepG2 cells - 16 hour (AID 1224885); further: nearly all actives have a fitted effect of over 50% in size; further: potency means the concentration at half of the fitted maximal effect
Method in brief: (§3)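 HepG2 suspension premixed with RealTime-Glo reagents is plated at 600 cells per well and left 5 h at 37 C/5% CO2. Compounds in DMSO then go in, and bioluminescence reflecting viable cell number is recorded over 40 h.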

[6] = qHTS RealTime-Glo MT Cell Viability Assay in HEK293 cells - 24 hour (AID 1224886); further: nearly all actives have a fitted effect of over 50% in size; further: potency means the concentration at half of the fitted maximal effect
Method in brief: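 Reads taken at 0, 8, 16, 24, 32 and 40 h from the same wells. HEK293 cells (600/well) carried RealTime-Glo reagents from seeding, with compound added after a 5 h settle at 37 C.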

[7] = qHTS RealTime-Glo MT Cell Viability Assay in HEK293 cells - 8 hour (AID 1224887); further: nearly all actives have a fitted effect of over 50% in size; further: potency means the concentration at half of the fitted maximal effect
Method in brief: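 Real-time viability in HEK293: signal arises when living cells convert a prosubstrate for NanoLuc in the medium, so luminescence tracks viable cell number. Compound (23 nL, DMSO) added 5 h post-seeding; kinetic reads at 0–40 h, 37 C.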

[8] = A CellTox Green Cytotoxicity Assay to monitor cytotoxicity in HEK293 cells - 16 hour (AID 1224888); further: nearly all actives have a fitted effect of over 35% in size; further: potency means the concentration at half of the fitted maximal effect
Method in brief: as §1

[9] = qHTS RealTime-Glo MT Cell Viability Assay in HepG2 cells - 0 hour (AID 1224889); further: nearly all actives have a fitted effect of over 50% in size
Method in brief: as §3

[10] = A CellTox Green Cytotoxicity Assay to monitor cytotoxicity in HepG2 cells - 8 hour (AID 1224890); further: nearly all actives have a fitted effect of over 45% in size; further: potency means the concentration at half of the fitted maximal effect
Method in brief: as §2

[11] = qHTS assay to identify small molecule antagonists of the estrogen receptor alpha (ER-alpha) signaling pathway using the BG1 cell line in the presence of 0.1 nM 17-beta-estradiol - cell viability counter screen (AID 1259241); further: nearly all actives have a fitted effect of over 40% in size; further: potency means the concentration at half of the fitted maximal effect
Method in brief: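 CellTiter-Fluor read (30 min, 37C) on ER-alpha/ERE-luc VM7Luc4E2 cells; 22 hr compound treatment; agonist 0.1 nM E2 final; same-well multiplex.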

[12] = qHTS assay to identify small molecule antagonists of the androgen receptor (AR) signaling pathway using the MDA cell line in the presence of 0.5 nM R1881 - cell viability counter screen (AID 1259242); further: nearly all actives have a fitted effect of over 45% in size; further: potency means the concentration at half of the fitted maximal effect
Method in brief: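 Steps: plate MDA-kb2 cells, rest 5 hr at 37C without CO2; pin in compounds in DMSO; add R1881 to 0.5 nM final; incubate 16 hr; add CellTiter-Fluor, 30 min; read fluorescence.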

[13] = qHTS assay to identify small molecule phospholipidosis (PLD) inducers (AID 1259344; active means well fitted curve in the direction sought with a large enough effect; an effect the other way counts as inactive or inconclusive)
Method in brief: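 Image-based: LipidTOX Red pit count/intensity per well and per cell; HepG2, 24 h compound at 37 C, PFA fixation, Hoechst counterstain.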

[14] = qHTS assay to identify small molecule HDAC inhibitors (AID 1259364);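 further: wild-type HCT-116 cells with endogenous class I/II HDAC activity; top concentration of the series differs between compounds; nearly all actives have a fitted effect of over 45% in size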
Method in brief: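 Cells (HCT-116, wild type) are seeded at 1,500 per well, incubated overnight, treated with compound in DMSO for 2 hr, then developed with HDAC-Glo I/II reagent for 30 min at room temperature.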

[15] = qHTS assay to identify small molecule HDAC inhibitors - cell viability counter screen (AID 1259365)
Method in brief: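 To flag cytotoxic hits, 1,500 wild-type HCT-116 cells per well, plated the day before, receive test compounds for 2hr at 37 C before CellTiter-Glo reagent and a luminescence read.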

[16] = qHTS assay to identify small molecule agonists of the sonic hedgehog signaling (Shh) pathway - cell viability counter screen (AID 1259366); further: nearly all actives have a fitted effect of over 50% in size; further: potency means the concentration at half of the fitted maximal effect
Method in brief: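 Fluorescence from CellTiter-Fluor reports live cells in this counter screen. NIH/3T3-derived Gli1-Luc reporter cells receive test compounds for 24hr at 37C; reagent goes in at 23hr.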

[17] = qHTS assay to identify small molecule antagonists of the sonic hedgehog signaling (Shh) pathway - cell viability counter screen (AID 1259367); further: nearly all actives have a fitted effect of over 55% in size; further: potency means the concentration at half of the fitted maximal effect
Method in brief: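 Tox21 library chemicals were tested on a Gli1-Luc NIH/3T3 clone (2,000 cells/well) stimulated by conditioned medium; viability was quantified as fluorescence from CellTiter-Fluor reagent added at 23 hr.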

[18] = qHTS assay to identify small molecule agonists of the sonic hedgehog signaling (Shh) pathway (AID 1259368; calls by dose curve;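 further: NIH/3T3-derived 3T3Gli1-Luc cells carrying a stable Gli1-driven firefly luciferase reporter; series mostly up to about 92 µM; nearly all actives have a fitted effect of over 15% in size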)
Method in brief: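 Cells of a mouse NIH/3T3 clone stably expressing luciferase under the Gli1 transcriptional response element are exposed to test chemicals for 24 hr at 37 C. Pathway activation is detected as a rise in luminescence.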

[19] = target: Estrogen receptor (Homo sapiens) (UniProt P03372); test: qHTS assay to identify small molecule antagonists of the estrogen receptor alpha (ER-alpha) signaling pathway using the BG1 cell line in the presence of 0.1 nM 17-beta-estradiol (AID 1259244); further: nearly all actives have a fitted effect of over 50% in size; further: potency means the concentration at half of the fitted maximal effect
Method in brief: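 Antagonist mode: compounds in DMSO are pinned onto VM7Luc4E2 reporter cells, 0.1 nM final 17beta-estradiol is added, and after 22 h at 37C luciferase luminescence is measured with ONE-Glo.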

[20] = target: Androgen receptor (Homo sapiens) (UniProt P10275); test: qHTS assay to identify small molecule antagonists of the androgen receptor (AR) signaling pathway using the MDA cell line in the presence of 0.5 nM R1881 (AID 1259243); further: nearly all actives have a fitted effect of over 50% in size
Method in brief: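 Stably transfected MDA-kb2 cells express luciferase from an MMTV promoter bearing both AR and GR response elements. Compounds plus 0.5 nM R1881 (final) were incubated 16 hr at 37C without CO2, then luminescence measured.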
On the % scale 0 is the no-effect control and ±100 the full control effect.

Estrogen receptor (Homo sapiens), sequence (P03372 whole entry, looked up): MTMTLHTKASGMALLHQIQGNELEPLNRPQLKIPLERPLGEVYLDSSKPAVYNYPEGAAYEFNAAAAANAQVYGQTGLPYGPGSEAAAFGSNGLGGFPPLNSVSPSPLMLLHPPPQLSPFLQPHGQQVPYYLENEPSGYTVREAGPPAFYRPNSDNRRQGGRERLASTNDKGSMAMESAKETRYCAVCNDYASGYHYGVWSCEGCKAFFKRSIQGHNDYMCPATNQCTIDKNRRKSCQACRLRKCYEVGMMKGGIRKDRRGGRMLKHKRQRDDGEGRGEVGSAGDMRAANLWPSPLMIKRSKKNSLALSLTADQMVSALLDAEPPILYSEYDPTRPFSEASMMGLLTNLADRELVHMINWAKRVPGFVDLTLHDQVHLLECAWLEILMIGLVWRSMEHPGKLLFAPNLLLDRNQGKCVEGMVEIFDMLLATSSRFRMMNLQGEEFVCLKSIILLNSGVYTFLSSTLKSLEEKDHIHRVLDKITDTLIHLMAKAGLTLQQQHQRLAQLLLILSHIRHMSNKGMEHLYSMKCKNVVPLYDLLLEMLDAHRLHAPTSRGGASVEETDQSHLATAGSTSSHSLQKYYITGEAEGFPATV
Androgen receptor (Homo sapiens), sequence (P10275 whole entry, looked up): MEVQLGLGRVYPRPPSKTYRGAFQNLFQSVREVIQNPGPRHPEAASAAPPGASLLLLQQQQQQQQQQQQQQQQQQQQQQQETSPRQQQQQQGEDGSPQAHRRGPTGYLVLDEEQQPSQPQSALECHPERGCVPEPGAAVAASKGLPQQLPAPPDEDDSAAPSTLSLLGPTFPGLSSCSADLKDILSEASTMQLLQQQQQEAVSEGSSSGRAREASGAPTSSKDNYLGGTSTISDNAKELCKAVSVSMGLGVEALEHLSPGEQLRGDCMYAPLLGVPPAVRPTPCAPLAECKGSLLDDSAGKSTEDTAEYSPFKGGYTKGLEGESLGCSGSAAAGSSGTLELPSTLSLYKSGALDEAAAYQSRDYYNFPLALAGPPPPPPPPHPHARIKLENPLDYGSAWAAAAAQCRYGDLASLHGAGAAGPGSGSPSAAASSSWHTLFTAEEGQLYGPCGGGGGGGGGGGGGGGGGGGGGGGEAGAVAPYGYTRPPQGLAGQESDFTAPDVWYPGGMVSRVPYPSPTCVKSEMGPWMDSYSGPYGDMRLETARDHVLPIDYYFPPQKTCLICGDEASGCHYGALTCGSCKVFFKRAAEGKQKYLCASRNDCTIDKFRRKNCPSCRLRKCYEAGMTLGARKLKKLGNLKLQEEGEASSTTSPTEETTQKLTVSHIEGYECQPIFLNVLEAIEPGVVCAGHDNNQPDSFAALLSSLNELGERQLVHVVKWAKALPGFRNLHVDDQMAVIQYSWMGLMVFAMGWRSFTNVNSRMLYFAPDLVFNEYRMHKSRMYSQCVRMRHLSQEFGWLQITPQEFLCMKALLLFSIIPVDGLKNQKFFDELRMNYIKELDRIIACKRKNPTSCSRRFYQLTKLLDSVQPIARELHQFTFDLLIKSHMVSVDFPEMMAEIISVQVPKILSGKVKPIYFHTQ

COc1cccc2c1C(=O)c1c(O)c3c(c(O)c1C2=O)C[C@@](O)(C(C)=O)C[C@@H]3O[C@H]1C[C@H](N)[C@H](O)[C@H](C)O1
inactive and 30.1 nM (active): Potency [3]
inactive: Potency [2] | Potency [9] | PLD induction [13] -3.33% [at 7.66 µM] | Potency [14] | Potency [15] | Potency [18]
active: Potency [4] 39.1 µM | Potency [5] 43.9 µM and 23.9 µM | Potency [6] 110 nM and 4.8 nM | Potency [7] 15.6 µM and 21.3 µM | Potency [8] 39.1 µM | Potency [10] 55.3 µM | Potency [11] 30.8 µM and 13.3 µM | Potency [12] 48.9 µM | Potency [16] 615 nM and 2.11 µM | Potency [17] 1.09 µM and 1.88 µM
43.9 µM (active) and inactive: Potency [1]

C=CCCC(=O)/C=C/C1C(C)=CCCC1(C)C (configuration not stated)
inactive: Potency [2] | Potency [3] | Potency [4] | Potency [5] | Potency [6] | Potency [7] | Potency [9] | Potency [10] | Potency [11] | Potency [12] | Potency [14] | Potency [15] | Potency [16]
active: Potency [1] 24.5 µM

CN(C)Cc1cc(C(C)(C)C)c(O)c(C(C)(C)C)c1
inactive: Potency [1] | Potency [2] | Potency [3] | Potency [4] | Potency [5] | Potency [6] | Potency [7] | Potency [8] | Potency [9] | Potency [10] | Potency [11] | Potency [12] | Potency [14] | Potency [15] | Potency [16] | Potency [17]

CCCCCc1ccc(Cl)cc1
inactive: Potency [1] | Potency [2] | Potency [3] | Potency [4] | Potency [5] | Potency [7] | Potency [8] | Potency [9] | Potency [10] | Potency [11] | Potency [12] | Potency [19] | Potency [14] | Potency [15] | Potency [16] | Potency [17] | Potency [18]

Clc1nnc(Cl)c2ccccc12
inactive: Potency [1] | Potency [2] | Potency [3] | Potency [4] | Potency [5] | Potency [6] | Potency [7] | Potency [8] | Potency [9] | Potency [10] | Potency [11] | Potency [19] | Potency [14] | Potency [15] | Potency [16] | Potency [17] | Potency [18]

CCC(COC(=O)CCS)(COC(=O)CCS)COC(=O)CCS
inactive: Potency [1] | Potency [2] | Potency [3] | Potency [4] | Potency [5] | Potency [6] | Potency [7] | Potency [8] | Potency [9] | Potency [10] | Potency [12] | Potency [19] | Potency [14] | Potency [15] | Potency [16] | Potency [17] | Potency [18]

O=C(Oc1ccccc1)Oc1ccccc1
inactive: Potency [1] | Potency [2] | Potency [3] | Potency [4] | Potency [6] | Potency [7] | Potency [8] | Potency [9] | Potency [10] | Potency [11] | Potency [12] | Potency [19] | Potency [14] | Potency [15] | Potency [16] | Potency [18]

O=C1CCc2cc(OCCCCc3nnnn3C3CCCCC3)ccc2N1
active: Potency [19] 21.1 µM
inactive: Potency [1] | Potency [2] | Potency [3] | Potency [4] | Potency [5] | Potency [7] | Potency [8] | Potency [10] | Potency [11] | Potency [12] | Potency [13] | Potency [14] | Potency [15] | Potency [16] | Potency [17] | Potency [18]

CC(=O)CC(=O)Nc1ccc(S(=O)(=O)O)cc1
inactive: Potency [1] | Potency [2] | Potency [3] | Potency [4] | Potency [6] | Potency [7] | Potency [8] | Potency [9] | Potency [10] | Potency [11] | Potency [12] | Potency [19] | Potency [14] | Potency [15] | Potency [16] | Potency [17] | Potency [18]

CC(C)CCCCCOC(=O)CCS
inactive: Potency [1] | Potency [2] | Potency [3] | Potency [4] | Potency [6] | Potency [7] | Potency [8] | Potency [9] | Potency [10] | Potency [11] | Potency [12] | Potency [19] | Potency [14] | Potency [15] | Potency [16] | Potency [17] | Potency [18]

O=C(Nc1ccc2c(O)c(N=Nc3ccc(N=Nc4ccc(S(=O)(=O)O)cc4)cc3)c(S(=O)(=O)O)cc2c1)c1ccccc1
inactive: Potency [1] | Potency [2] | Potency [3] | Potency [4] | Potency [6] | Potency [7] | Potency [8] | Potency [10] | Potency [14] | Potency [18]
active: Potency [11] 12.2 µM | Potency [12] 27.3 µM | Potency [19] 27.3 µM | Potency [16] 10.9 µM | Potency [17] 21.7 µM

CCOC(=O)NNc1ccc(N(CC)CC(C)O)nn1 (configuration not stated)
inactive: Potency [1] | Potency [2] | Potency [3] | Potency [4] | Potency [6] | Potency [7] | Potency [8] | Potency [10] | Potency [11] | Potency [12] | Potency [19] | PLD induction [13] -4.24% [at 7.66 µM] | Potency [14] | Potency [15] | Potency [16] | Potency [17]

CN(C)CCN1CCN(c2cccc(Cl)c2)C1=O
inactive: Potency [1] | Potency [2] | Potency [3] | Potency [4] | Potency [5] | Potency [8] | Potency [9] | Potency [10] | Potency [11] | Potency [12] | Potency [20] | Potency [19] | Potency [14] | Potency [15] | Potency [16] | Potency [17] | Potency [18]

COCCOc1cc2cc(C(=O)NC3CCN(C(C)C)CC3)n(CC(=O)Nc3ccc(Cl)cn3)c2cn1
inactive: Potency [1] | Potency [2] | Potency [3] | Potency [4] | Potency [5] | Potency [8] | Potency [9] | Potency [10] | Potency [11] | Potency [12] | Potency [14] | Potency [16] | Potency [18]
